Where “and” joins values, the source holds several entries; their conditions need not be identical. Equal entries are not always repeated. Records with an inconclusive call do not appear. Calls of active or inactive are those of the source. Unless noted, calls follow the shape of the dose curve; as a rule, active = well fitted curve in either direction with a large enough effect (not every such curve was filed as active); inconclusive = small, poorly fitted or top-dose-only effect, or another doubt; inactive = flat fitted curve, though single readings scatter.
Experiments:
[1] = AP1 Signaling Pathway (AID 357);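 also: ME-180 reporter cells stimulated with EGF at its EC50 level; % is scaled to controls: 0 for no effect and ±100 for the full control effect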
Outline: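 First, ME-180 AP-1-bla cells were cultured overnight at 37 °C in low-serum Opti-MEM. Next, titrated compounds with EC50 EGF were incubated 5 hours. Finally, CCF4 was added for 2.5 hours and the 460/530 nm ratio recorded.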

[2] = biological target: Cytochrome P450 1A2 (Homo sapiens) (UniProt P05177); experiment: p450-cyp1a2 (AID 410; calls by dose curve; also: potency is read from the fitted curve at half-maximal effect;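 as to activity change, negative = inhibition: -100% = full effect of reference inhibitor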)
Outline: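 Read-out is luminescence from luciferin produced by CYP1A2 demethylation of Luciferin-ME (100uM, at Km). Detection reagent stopped the 60 min NADPH-dependent reaction; signals were normalized to 57 uM furafylline.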

[3] = NFAT Signaling Pathway (AID 444); settings: Jurkat NFAT-bla M1, carbachol, beta-lactamase ratio, 5 h;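 also: carbachol stimulus at about its EC50 of 1 µM final; % is scaled to controls: 0 for no effect and ±100 for the full control effect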
Outline: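 Read-out: CCF4 FRET ratio (460 nm/530 nm) after 1 h RT dye loading, used for %activity and AC50 from titration series. Cells: Jurkat NFAT-β-lactamase/M1 line, treated with compound plus 1 uM carbachol for 5 h, 37 °C.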

[4] = Stat Signaling Pathway (AID 446);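 also: ME-180 cervical cancer cells given 40 pM IL-6 alongside compound; SIE-controlled beta-lactamase reporter measured as 460/530 nm FRET emission ratio; % is scaled to controls: 0 for no effect and ±100 for the full control effect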
Outline: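 Normalization used AC90 stimulation (300 pM IL-6) and AC90 inhibition (125 nM pan-JAK inhibitor at 40 pM IL-6). The underlying signal is SIE-driven beta-lactamase in ME-180 cells after 5 h IL-6 exposure with compound.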

[5] = biological target: Mitogen-activated protein kinase 10 (Mus musculus) (UniProt Q61831); experiment: JNK3 AlphaScreen Assay (AID 530);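 also: kinase came from lysate of stimulated human HepG2 cells; signal reports phosphorylation of biotinylated GST-cJun 1-79 at Ser73 with 10 µM ATP; % is scaled to controls: 0 for no effect and ±100 for the full control effect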
Outline: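 Kinase buffer: 20 mM Tris-HCl pH 7.6, 10 mM MgCl2, 1 mM DTT, 0.1 mM Na3VO4, 0.01% Tween-20; ATP 10 uM. Substrate biotin-GST-cJun(1-79), enzyme from activated HepG2 lysates. Detection by Ser73 phospho-antibody AlphaScreen.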

[6] = biological target: 3',5'-cyclic-AMP phosphodiesterase 4B (Homo sapiens) (UniProt Q07343); experiment: qHTS Assay for Inhibitors of PDE-IV (AID 607; active = well fitted activation curve with a large enough effect in the main read-out, with a control signal flat, not every such curve was filed as active; also: % of control where 0% means no effect)
Outline: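 HEK293 ACTOne cells with CNG channel (1000/well), endogenous PDE4; membrane potential dye, compounds up to 22.9 uM final. Fluorescence Ex 535/Em 590; RO 20-1724 (100 uM final) as reference.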

[7] = qHTS Assay for Lipid Storage Modulators (AID 1519; calls by dose curve); settings: Drosophila S3 cells, BODIPY lipid droplet/cell ratio, laser cytometry, cells loaded with oleic acid; for activity change, negative = inhibition: at 25.7 µM (top of the series)
Outline: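 Cells seeded at 5,000 per well were treated with compounds over a concentration series and loaded with oleic acid (400 uM, as added). Lipid droplet fluorescence (488 nm excitation, 500-530 nm channel) was read by laser-scanning cytometry and normalized to 20 uM Triacsin C.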

[8] = biological target: Ubiquitin carboxyl-terminal hydrolase 1 (Homo sapiens) (UniProt O94782); experiment: Inhibitors of USP1/UAF1: Pilot qHTS (AID 504865; active = well fitted curve in the direction sought with a large enough effect; an effect the other way counts as inactive or inconclusive; also: nearly all actives have a fitted effect of over 35% in size; also: potency is read from the fitted curve at half-maximal effect)
Outline: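 Deubiquitinase activity followed as kinetic rhodamine fluorescence release from 150 nM Ub-Rho. 1 nM USP1/UAF1 with compound, after 15 min room-temperature preincubation, in HEPES pH 7.8 buffer containing TCEP, EDTA, BSA and Tween-20.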

[9] = biological target: ATP-dependent 6-phosphofructokinase (Trypanosoma brucei brucei) (UniProt O15648); experiment: qHTS Assay to Find Inhibitors of T. brucei phosphofructokinase: hit validation (AID 492961; active = well fitted curve in the direction sought with a large enough effect; an effect the other way counts as inactive or inconclusive)
Outline: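 ADP-Glo luminescence read-out of ADP formed by 1.25 nM PFK from 0.1 mM ATP and 0.5 mM F6P (TEA pH 8.0, 45 min, RT). Compounds titrated; activity normalized to no-enzyme and full-enzyme controls.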

[10] = biological target: Luciferin 4-monooxygenase (Photinus pyralis) (UniProt P08659); experiment: Biochemical firefly luciferase enzyme assay for NPC (AID 624030; active = well fitted curve in the direction sought with a large enough effect; an effect the other way counts as inactive or inconclusive;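 also: purified P. pyralis luciferase at 10 nM with luciferin and ATP substrate; 0% = DMSO and -100% = full luciferase inhibition by PTC124 control; nearly all actives have a fitted effect of over 70% in size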)
Outline: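 Direct inhibition of firefly luciferase enzyme (10 nM final, 50 mM Tris Acetate) assessed by luminescence within 5 minutes. Percent activity scaled between DMSO and PTC124 positive control, with concentration-effect curves classified by fit quality and response.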

[11] = S16 Schwann cell viability assay (CellTiter-Glo assay) (AID 624031; active = well fitted curve in the direction sought with a large enough effect; an effect the other way counts as inactive or inconclusive;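 also: native untransfected S16 rat Schwann cells; cellular ATP luminescence as a viability measure; plate controls were DMSO-treated cells for no effect and cell-free wells for full effect; nearly all actives have a fitted effect of over 70% in size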)
Outline: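 Cells were seeded at 500-750 per well in phenol red-free DMEM with 10% FBS and left overnight. Compounds or DMSO were pinned in, incubation ran 24 h at 37 °C/5% CO2, then CellTiter-Glo reagent was added and luminescence measured.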

[12] = S16 Schwann cell PMP22 intronic element firefly luciferase assay (AID 624032; active = well fitted curve in the direction sought with a large enough effect; an effect the other way counts as inactive or inconclusive;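 also: plate controls were DMSO for no effect and PTC124 positive control mean for full effect; nearly all actives have a fitted effect of over 30% in size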)
Outline: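 Luciferase reporter of PMP22 intronic-element expression in stably transfected S16 rat Schwann cells, read by ONE-Glo luminescence after 24 h compound exposure at 37 C. Activity scaled between DMSO (0%) and positive-control PTC124; concentration-effect curves quality-classified.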

[13] = qHTS profiling for inhibitors of Plasmodium falciparum proliferation (AID 504749; active = well fitted curve in the direction sought with a large enough effect; an effect the other way counts as inactive or inconclusive;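 also: 0% = DMSO vehicle and full inhibition = artemisinin control; nearly all actives have a fitted effect of over 60% in size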); settings: P. falciparum in erythrocytes, SYBR Green DNA, 72 h, at 12.8 µM (top of the series)
Outline: (§1)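 In a 72 h erythrocytic culture (37 C, humidified, 5% CO2) at 2.5% hematocrit and 0.3% starting parasitemia, compounds were tested; SYBR Green I in detergent lysis buffer stained parasite DNA overnight.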

[14] = test system: 3D7; experiment: as above; settings: P. falciparum in erythrocytes, SYBR Green DNA, 72 h; series mostly up to 28.7 µM
Outline: as §1

[15] = test system: CP262; experiment: as above; settings: P. falciparum in erythrocytes, SYBR Green DNA, 72 h; series mostly up to 28.7 µM
Outline: as §1

[16] = test system: ECU; experiment: as above; settings: P. falciparum in erythrocytes, SYBR Green DNA, 72 h; series mostly up to 28.7 µM
Outline: as §1

[17] = test system: HB3; experiment: as above; settings: P. falciparum in erythrocytes, SYBR Green DNA, 72 h; series mostly up to 28.7 µM
Outline: as §1

[18] = biological target: Glucocorticoid receptor (Homo sapiens) (UniProt P04150); experiment: GR-GFP Redistribution (AID 450;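 active = compounds whose dose series gives a full or clear partial fitted curve of increased nuclear translocation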; also: potency is read from the fitted curve at half-maximal effect); settings: U2OS GR-GFP nuclear translocation, laser cytometry, 2 h
[19] = biological target: Glucocorticoid receptor (Homo sapiens) (UniProt P04150); experiment: GR-EFC Redistribution (AID 451; calls by dose curve; also: potency is read from the fitted curve at half-maximal effect); settings: CHO-K1 GR-EFC translocation, beta-gal luminescence, 2 h
Outline: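 Translocation of GR-ED fusion to nuclear EA restores b-gal, read by luminescence after 1 h room-temperature detection. Engineered CHO-K1 biosensor cells, 1,000/well, exposed 2 h at 37 C to titrations up to 46 uM final.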

[20] = measured here: cell count channel max response
[21] = measured here: lipid channel max response

Chain of 3',5'-cyclic-AMP phosphodiesterase 4B (Homo sapiens) (Q07343 whole entry, looked up): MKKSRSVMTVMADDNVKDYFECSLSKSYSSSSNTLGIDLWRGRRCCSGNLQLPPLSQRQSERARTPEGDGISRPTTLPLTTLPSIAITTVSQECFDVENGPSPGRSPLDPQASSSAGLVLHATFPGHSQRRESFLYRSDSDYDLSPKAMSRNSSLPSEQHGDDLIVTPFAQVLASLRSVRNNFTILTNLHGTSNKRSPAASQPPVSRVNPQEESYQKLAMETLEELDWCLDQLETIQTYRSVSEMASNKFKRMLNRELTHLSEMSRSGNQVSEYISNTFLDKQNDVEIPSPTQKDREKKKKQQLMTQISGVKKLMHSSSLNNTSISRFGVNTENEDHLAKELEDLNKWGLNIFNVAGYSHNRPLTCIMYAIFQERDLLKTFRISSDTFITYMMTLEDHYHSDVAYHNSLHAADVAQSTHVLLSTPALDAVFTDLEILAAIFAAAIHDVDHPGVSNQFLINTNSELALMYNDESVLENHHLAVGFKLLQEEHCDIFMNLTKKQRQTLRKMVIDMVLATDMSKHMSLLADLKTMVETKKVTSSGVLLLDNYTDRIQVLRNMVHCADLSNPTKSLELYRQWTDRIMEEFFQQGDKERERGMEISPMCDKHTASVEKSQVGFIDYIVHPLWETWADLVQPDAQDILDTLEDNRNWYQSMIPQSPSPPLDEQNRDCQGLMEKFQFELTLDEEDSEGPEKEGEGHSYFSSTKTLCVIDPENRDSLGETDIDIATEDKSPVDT
Chain of Glucocorticoid receptor (Homo sapiens) (P04150 whole entry, looked up, the tested form may be a part): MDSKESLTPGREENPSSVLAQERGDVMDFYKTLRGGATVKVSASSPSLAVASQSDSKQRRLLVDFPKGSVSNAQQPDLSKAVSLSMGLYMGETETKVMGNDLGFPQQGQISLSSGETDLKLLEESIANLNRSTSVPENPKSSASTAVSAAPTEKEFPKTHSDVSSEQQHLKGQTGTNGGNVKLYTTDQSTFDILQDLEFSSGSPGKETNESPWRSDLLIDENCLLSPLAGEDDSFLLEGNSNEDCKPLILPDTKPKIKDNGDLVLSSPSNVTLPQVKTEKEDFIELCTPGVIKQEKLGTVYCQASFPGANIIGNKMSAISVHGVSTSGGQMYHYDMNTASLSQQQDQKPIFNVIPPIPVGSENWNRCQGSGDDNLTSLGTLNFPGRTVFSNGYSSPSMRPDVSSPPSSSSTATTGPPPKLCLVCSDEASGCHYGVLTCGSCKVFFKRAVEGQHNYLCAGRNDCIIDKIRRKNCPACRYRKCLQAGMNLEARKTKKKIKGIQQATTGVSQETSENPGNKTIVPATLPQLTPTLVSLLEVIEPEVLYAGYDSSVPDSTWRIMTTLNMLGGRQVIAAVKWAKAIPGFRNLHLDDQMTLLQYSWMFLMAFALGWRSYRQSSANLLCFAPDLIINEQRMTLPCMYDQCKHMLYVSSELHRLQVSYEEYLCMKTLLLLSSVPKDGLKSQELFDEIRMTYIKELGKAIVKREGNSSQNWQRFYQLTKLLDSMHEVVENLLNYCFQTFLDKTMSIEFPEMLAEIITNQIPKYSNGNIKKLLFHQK
Chain of Ubiquitin carboxyl-terminal hydrolase 1 (Homo sapiens) (O94782 whole entry, looked up): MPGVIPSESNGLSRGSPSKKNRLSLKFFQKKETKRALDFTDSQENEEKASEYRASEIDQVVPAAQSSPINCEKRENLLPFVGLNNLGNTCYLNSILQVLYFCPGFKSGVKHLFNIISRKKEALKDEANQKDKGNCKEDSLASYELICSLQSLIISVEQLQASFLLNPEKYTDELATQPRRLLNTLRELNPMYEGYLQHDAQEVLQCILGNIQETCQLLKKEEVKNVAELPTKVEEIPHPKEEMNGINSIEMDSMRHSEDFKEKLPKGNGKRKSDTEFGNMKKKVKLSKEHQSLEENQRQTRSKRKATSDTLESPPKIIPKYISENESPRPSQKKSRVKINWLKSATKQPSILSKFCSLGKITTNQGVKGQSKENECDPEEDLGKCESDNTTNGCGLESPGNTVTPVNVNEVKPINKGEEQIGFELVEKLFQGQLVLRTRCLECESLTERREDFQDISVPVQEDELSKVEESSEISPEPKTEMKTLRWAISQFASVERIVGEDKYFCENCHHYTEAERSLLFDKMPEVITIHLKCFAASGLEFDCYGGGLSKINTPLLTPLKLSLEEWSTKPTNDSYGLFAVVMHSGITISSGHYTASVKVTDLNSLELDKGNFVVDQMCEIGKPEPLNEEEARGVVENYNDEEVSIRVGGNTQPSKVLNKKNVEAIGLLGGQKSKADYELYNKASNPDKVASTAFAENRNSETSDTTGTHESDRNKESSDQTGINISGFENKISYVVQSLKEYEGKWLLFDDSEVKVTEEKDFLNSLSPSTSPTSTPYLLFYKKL
Chain of Cytochrome P450 1A2 (Homo sapiens) (P05177 whole entry, looked up): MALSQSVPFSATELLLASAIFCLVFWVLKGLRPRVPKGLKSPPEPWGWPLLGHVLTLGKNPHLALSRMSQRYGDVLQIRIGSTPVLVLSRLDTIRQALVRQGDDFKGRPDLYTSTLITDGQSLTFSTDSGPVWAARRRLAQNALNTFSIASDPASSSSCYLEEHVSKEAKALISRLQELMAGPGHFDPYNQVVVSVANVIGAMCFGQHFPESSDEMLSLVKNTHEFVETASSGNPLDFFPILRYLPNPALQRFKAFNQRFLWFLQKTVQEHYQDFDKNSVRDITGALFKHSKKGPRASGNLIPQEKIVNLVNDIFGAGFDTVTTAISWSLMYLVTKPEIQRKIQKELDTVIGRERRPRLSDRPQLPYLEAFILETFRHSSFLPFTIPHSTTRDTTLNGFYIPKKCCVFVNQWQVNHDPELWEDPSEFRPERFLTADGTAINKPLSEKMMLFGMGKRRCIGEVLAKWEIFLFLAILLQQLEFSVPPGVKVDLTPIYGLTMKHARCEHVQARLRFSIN
Chain of ATP-dependent 6-phosphofructokinase (Trypanosoma brucei brucei) (O15648 whole entry, looked up): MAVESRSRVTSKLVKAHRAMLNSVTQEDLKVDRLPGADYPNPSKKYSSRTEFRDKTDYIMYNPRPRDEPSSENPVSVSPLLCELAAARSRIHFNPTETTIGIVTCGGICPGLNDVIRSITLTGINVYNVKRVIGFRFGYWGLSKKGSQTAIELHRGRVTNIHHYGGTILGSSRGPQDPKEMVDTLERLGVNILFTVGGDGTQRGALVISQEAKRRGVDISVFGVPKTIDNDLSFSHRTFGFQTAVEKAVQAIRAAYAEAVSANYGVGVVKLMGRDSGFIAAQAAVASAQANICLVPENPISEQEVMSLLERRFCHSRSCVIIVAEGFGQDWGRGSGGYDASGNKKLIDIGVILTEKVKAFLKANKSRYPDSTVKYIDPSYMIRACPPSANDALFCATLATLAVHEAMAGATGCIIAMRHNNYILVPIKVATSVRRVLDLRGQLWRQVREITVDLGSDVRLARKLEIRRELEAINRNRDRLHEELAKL
Chain of Luciferin 4-monooxygenase (Photinus pyralis) (P08659 whole entry, looked up): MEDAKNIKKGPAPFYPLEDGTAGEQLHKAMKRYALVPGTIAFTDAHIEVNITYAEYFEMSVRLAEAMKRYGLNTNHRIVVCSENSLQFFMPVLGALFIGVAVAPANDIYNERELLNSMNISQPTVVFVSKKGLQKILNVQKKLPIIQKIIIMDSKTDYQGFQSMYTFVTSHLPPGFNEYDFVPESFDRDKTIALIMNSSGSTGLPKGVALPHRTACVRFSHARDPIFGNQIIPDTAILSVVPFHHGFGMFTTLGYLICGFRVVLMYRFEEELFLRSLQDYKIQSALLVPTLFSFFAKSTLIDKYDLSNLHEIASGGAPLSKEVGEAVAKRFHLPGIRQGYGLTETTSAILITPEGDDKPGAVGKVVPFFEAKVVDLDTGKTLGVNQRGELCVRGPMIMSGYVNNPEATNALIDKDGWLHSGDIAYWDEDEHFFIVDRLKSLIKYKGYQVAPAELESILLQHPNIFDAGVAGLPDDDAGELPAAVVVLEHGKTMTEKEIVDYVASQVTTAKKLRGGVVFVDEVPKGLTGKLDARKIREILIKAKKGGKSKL

CN(C)[C@@H]1C(=O)C(C(N)=O)=C(O)[C@]2(O)C(=O)C3=C(O)c4c(O)cccc4[C@@](C)(O)[C@H]3[C@H](O)[C@@H]12
inactive: outcome [1] | Potency [2] | activity change, negative = inhibition ([3]; at 17.2 µM (top of the series)) -3.39% | outcome [4] | outcome [5] | Potency [6] | activity change, negative = inhibition [7] -0.12%
-12.1%: max response [7, 20]
-10.8%: max response [7, 21]
active: Potency [8] 31.6 µM

NCC[C@H](O)C(=O)N[C@H]1C[C@@H](N)[C@@H](O[C@H]2O[C@@H](CN)[C@@H](O)[C@@H](O)[C@@H]2N)[C@@H](O[C@H]2O[C@@H](CO)[C@@H](O)[C@@H]2O)[C@@H]1O
inactive: outcome [1] | Potency [2] | activity change, negative = inhibition ([3]; at 17.2 µM (top of the series)) -14.8% | outcome [4] | outcome [5] | Potency [6] | activity change, negative = inhibition [7] -3.44% | Potency [9] | Potency [10] | Potency [11] | Potency [12] | activity, negative = inhibition ([13]; parasite line A) 12.6% | activity, negative = inhibition ([13]; parasite line B) 8.36% | Potency [14] | Potency [15] | Potency [16] | Potency [17]
-13.9%: max response [7, 21]
-10.6%: max response [7, 20]

CN1[C@H]2CC(=O)C[C@@H]1[C@@H](O)C2
inactive: outcome [1] | Potency [2] | activity change, negative = inhibition ([3]; at 17.2 µM (top of the series)) -9.47% | outcome [4] | Potency [18] > 20.6 µM | Potency [19] > 20.6 µM | outcome [5] | Potency [6] | activity change, negative = inhibition [7] -5.66% | Potency [8]
-23.7%: max response [7, 21]
-20.9%: max response [7, 20]

C=C[C@H]1CN2CC[C@@H]1C[C@H]2[C@@H](O)c1ccnc2ccccc12
inactive: outcome [1] | Potency [2] | activity change, negative = inhibition ([3]; at 17.2 µM (top of the series)) -25.9% | outcome [4] | Potency [18] > 20.6 µM | Potency [19] > 20.6 µM | Potency [6] | activity change, negative = inhibition [7] -1.72% and -4.09% | Potency [8]
9.79% and -10.1%: max response [7, 20]
6.74% and -12.1%: max response [7, 21]

CNC[C@H](O)c1ccc(O)cc1
-11.6%: max response [7, 21]
-14.8%: max response [7, 20]
inactive: outcome [1] | activity change, negative = inhibition ([3]; at 17.2 µM (top of the series)) -22.7% | activity change, negative = inhibition ([3]; at 38 µM (top of the series)) 10.5% | outcome [4] | Potency [18] > 46 µM and > 20.6 µM | Potency [19] > 46 µM and > 20.6 µM | outcome [5] | Potency [6] | activity change, negative = inhibition [7] -0.0081% | Potency [9] | Potency [8] | Potency [10] | Potency [11] | Potency [12] | activity, negative = inhibition ([13]; parasite line A) 3.3% | activity, negative = inhibition ([13]; parasite line B) 13.2% | Potency [14] | Potency [15] | Potency [16] | Potency [17]

CN1[C@@H](C[C@@H](O)c2ccccc2)CCC[C@@H]1C[C@H](O)c1ccccc1
active: Potency [2] 5.01 µM
3.31%: max response [7, 20]
inactive: outcome [1] | outcome [4] | Potency [18] > 20.6 µM | Potency [19] > 20.6 µM | outcome [5] | Potency [6] | activity change, negative = inhibition [7] -1.73% | Potency [8]
0.966%: max response [7, 21]

— PubChem BioAssay (NCATS)
